Screening data from PubChem BioAssay.
Only a selection was taken, and hits are over-represented in it overall.
AMA1 RON2 block: inhibitors of Plasmodium falciparum AMA1-RON2 interaction | hit rate 0.2% among 360,000 | AlphaScreen AMA1-biotinylated RON2 peptide binding | Potency, µM (highest dose often 58.2 µM), for the others: top-dose activity change, negative = inhibition, most hits filed as inhibitors; active = well fitted inhibition curve with a large enough effect; inconclusive = small, poorly fitted or top-dose-only effect; inactive = no such curve, though single readings can be large or run the other way;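 note: potency is the fitted concentration of half-maximal effect; 0% = vehicle wells and -100% = peptide control; nearly all actives have a fitted effect of over 45% in size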
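AMA1 (3D7) with his tag at 25 nM final met compounds first, then biotinylated RON2 peptide at 25 nM; detection used donor plus acceptor beads, 10 µg/mL apiece, read by AlphaScreen after 30 min at room temperature.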
Cycloheximide cs: counter-screen hit for Shiga toxin inhibitors, cycloheximide. cell reporter, cycloheximide protein synthesis inhibition counterscreen. max response, %. hit rate 12% among 300,000. AID 2314; in the data active = max response mostly above about 13%, no sharp cut-off; inactive = mostly below about 14%; note: read at 38.3 µM for the half of the compounds with a filed dose; 0% is about no effect
Lassa entry inh: blocks Lassa virus binding to or entry into cells. hit rate 1.2% among 300,000. Potency, µM (highest dose often 37.9 µM), for inactives: top-dose activity change, negative = inhibition, most hits filed as inhibitors. Lassa virus pseudotype entry inhibition, cell reporter; calls by dose curve; tested in HEK293 cells; note: potency is the fitted concentration of half-maximal effect; % is set by controls: 0 for no effect and ±100 for the full control effect; nearly all actives have a fitted effect of over 50% in size
Shiga inhibitor: inhibitors of Shiga toxin in Vero cells. Vero cells, Shiga toxin protein synthesis inhibition reporter. inhibition, % at 38.7 µM. hit rate 9.2% among 290,000. AID 2315; in the data active = inhibition mostly above about 28%, no sharp cut-off; inactive = mostly below about 43%; note: 0% is about no effect
Marburg entry inh: inhibitors of Marburg virus binding or cell entry; AID 540276; Potency, µM (series often up to 37.8 µM), inactives show at the highest dose activity change, negative = inhibition, usual class: inhibitors; Marburg virus pseudotyped entry inhibition, cell reporter; hit rate 1.8% among 300,000; calls by dose curve; tested in HEK293 cells; note: potency is the fitted concentration of half-maximal effect; % is set by controls: 0 for no effect and ±100 for the full control effect
The depositor's hits bear a star; ! = a repeat was not active; [ ] = dose if it differs, or a comment.

Screening Cc1ccc2nc(=O)c(NNc3ccccc3)cnc2c1 returned AMA1 RON2 block -3.8%, Cycloheximide cs 23.0*, Lassa entry inh -16.7%, Shiga inhibitor 20.7 and Marburg entry inh -21.3%.
For S=C(c1ccc(-c2ccc(Br)cc2)o1)N1CCOCC1 the results were AMA1 RON2 block inconclusive, Cycloheximide cs 50.6*, Lassa entry inh -25.8%, Shiga inhibitor 91.8* and Marburg entry inh inconclusive.
`O=C(CN1C(=O)C2(SCC(=O)N2c2cccc(F)c2)c2ccccc21)NCCc1ccccc1` (stereo not given) gave Lassa entry inh 1.5%[46.1 µM].
Screening Cc1csc(N/N=C/c2ccc(O)c([N+](=O)[O-])c2)n1 returned AMA1 RON2 block -19.6%, Cycloheximide cs 5.3, Lassa entry inh inconclusive, Shiga inhibitor 17.1 and Marburg entry inh 1.3%.
For Cc1ccc2c(c1)c1c(c(=O)n(-c3ccccc3)c(=O)n1Cc1ccccc1C)n2C the results were Lassa entry inh 16.8%[46.1 µM].
For CCOc1ccc(NS(=O)(=O)c2ccc(C(=O)NC3CCC(O)CC3)cc2)cc1 (stereo not given) the results were AMA1 RON2 block -21.0%, Lassa entry inh -13.8% and Marburg entry inh inconclusive.
For CCOC(=O)c1cc2c(=O)c3cc(C)ccc3oc2nc1C the results were AMA1 RON2 block -6.2%, Cycloheximide cs 39.6*, Lassa entry inh inconclusive, Shiga inhibitor 51.7* and Marburg entry inh 20.3%[46.1 µM].
Screening CCCCCCNC(=O)N[C@H](C(=O)NCCC[C@H]1CN2C(=NC[C@H]2C)N1CCC(c1ccccc1)c1ccccc1)C(C)O (stereo not given in full) returned Cycloheximide cs -5.6 and Shiga inhibitor -8.4.
`Cc1ccccc1CSCC(=O)NCc1ccco1` gave AMA1 RON2 block inconclusive, Cycloheximide cs 20.7, Lassa entry inh inconclusive, Shiga inhibitor 36.2* and Marburg entry inh inconclusive.
`c1ccc(OCCSc2nc3ccccc3[nH]2)cc1` gave AMA1 RON2 block 0.0%, Cycloheximide cs 25.7*, Lassa entry inh inconclusive, Shiga inhibitor 20.8* and Marburg entry inh 3.1%.
Screening COc1cc(/C=N/N=C2/NC(=O)C(c3ccccc3)S2)ccc1O (stereo not given) returned AMA1 RON2 block 24.6%, Cycloheximide cs 5.7, Lassa entry inh 4.47µM*, Shiga inhibitor -1.9 and Marburg entry inh 14.9%.
`CCCCN(C)CCNC(=O)c1cc(=O)[nH]c2ccc(S(=O)(=O)N3CCCCCC3)cc12` gave Lassa entry inh 1.5%[46.1 µM].
COc1ccc(C2Nc3ccccc3C(=O)N2NC(C)=O)cc1OC (stereo not given) was read as AMA1 RON2 block 14.3%, Cycloheximide cs 12.2 and Shiga inhibitor 28.0.
`Nc1c(C(=O)Nc2ccc(Br)cc2)sc2nc(-c3ccco3)ccc12` gave AMA1 RON2 block 2.6%, Cycloheximide cs 28.8*, Lassa entry inh inconclusive, Shiga inhibitor 37.9* and Marburg entry inh -15.9%.
`COc1ccc(NC2=C(Cl)C(=O)N(CCc3ccccc3)C2=O)cc1` gave AMA1 RON2 block -4.1%, Cycloheximide cs 26.0*, Lassa entry inh 15.7%, Shiga inhibitor 53.0 and Marburg entry inh 13.4%.
`O=C(c1ccc2ccccc2c1)N1CCc2ccccc21` gave AMA1 RON2 block -5.3%, Cycloheximide cs 37.0*, Lassa entry inh 2.5%, Shiga inhibitor 47.8 and Marburg entry inh -0.5%[46.1 µM].
`O=C(NC1CCc2ccccc21)c1cc(COc2cncc(Cl)c2)on1` (stereo not given) gave AMA1 RON2 block -7.5%, Cycloheximide cs 56.6*, Lassa entry inh inconclusive, Shiga inhibitor 66.8* and Marburg entry inh 24.0%[46.1 µM].
Screening Cc1ccc(Cl)cc1-c1ccc(C=Nc2ccc(N3CCOCC3)cc2)o1 returned AMA1 RON2 block 11.2µM*, Cycloheximide cs 2.4, Lassa entry inh inconclusive, Shiga inhibitor -3.4 and Marburg entry inh inconclusive.
Screening O=C(O)Cc1cccc(OCCCN(Cc2cccc(C(F)(F)F)c2Cl)CC(c2ccccc2)c2ccccc2)c1 returned Cycloheximide cs 0.1 and Shiga inhibitor 10.1.
CCN(CC(=O)Nc1ccc(OC)cc1)C(=O)c1ccc2c(c1)NC(=O)C(C)S2 (stereo not given) was read as AMA1 RON2 block 30.2%, Lassa entry inh 8.1% and Marburg entry inh 25.5%.
`CC(=O)c1ccc(S(=O)(=O)N(C)CC(=O)NCC2CCCCC2)cc1` gave AMA1 RON2 block 11.8%, Cycloheximide cs 10.7, Lassa entry inh 12.9%[46.1 µM], Shiga inhibitor 53.4* and Marburg entry inh -10.0%[46.1 µM].
`O=[N+]([O-])c1ccc(/C=N/N/C(=N/c2ccccn2)c2ccccn2)cc1` gave AMA1 RON2 block 20.6%, Cycloheximide cs 39.7*, Lassa entry inh inconclusive, Shiga inhibitor 50.2 and Marburg entry inh inconclusive.
Screening Cc1ccc(-c2cc(=O)c3cc(C)ccc3[nH]2)cc1 returned AMA1 RON2 block -4.6%, Cycloheximide cs 43.0*!, Lassa entry inh 14.6µM*, Shiga inhibitor 59.4*! and Marburg entry inh 8.2µM*.
For COc1ccccc1CNC(=O)C1(C)CCN1C(=O)C1(c2ccccc2)CC1 (stereo not given) the results were AMA1 RON2 block -2.0%.
`CCCCOc1ccc(-c2ncc(N)cn2)cc1` gave AMA1 RON2 block 3.0%, Cycloheximide cs 53.2* and Shiga inhibitor 114.4*.
Screening O=[N+]([O-])c1cccc(-c2cn3ccccc3n2)c1 returned AMA1 RON2 block -13.2%, Cycloheximide cs -3.1, Lassa entry inh -25.5%, Shiga inhibitor 30.3 and Marburg entry inh -12.5%[46.1 µM].
COc1cccc(C=Nc2cccc3c(=O)[nH][nH]c(=O)c23)c1O was read as AMA1 RON2 block 94.7%, Cycloheximide cs 24.2* and Shiga inhibitor 59.7*.
`Cc1nc2ccc(NC(=O)c3ccc([N+](=O)[O-])cc3)cc2[nH]1` gave AMA1 RON2 block -3.8%, Cycloheximide cs 13.7*, Lassa entry inh inconclusive, Shiga inhibitor 24.3 and Marburg entry inh -4.4%.
Screening CCc1nn2c(=O)cc(COC(=O)C(CC)c3ccccc3)nc2s1 (stereo not given) returned Lassa entry inh 10.4%[46.1 µM].
`CC(=O)c1cccc(NC(=O)c2ccc3c(c2)CCCC3)c1` gave AMA1 RON2 block -13.3%, Cycloheximide cs 53.3* and Shiga inhibitor 56.8*.
Screening COCCNC(=O)C1(C)CCCN(C(=O)c2ccco2)C1 (stereo not given) returned AMA1 RON2 block 4.4%.
Screening Cc1ccccc1Nc1nnc(-c2ccc(C)c(S(=O)(=O)NCC3CCCO3)c2)c2ccccc12 (stereo not given) returned Lassa entry inh -4.5%[46.1 µM] and Marburg entry inh inconclusive.
Cc1ccnc(NC(=O)COc2ccccc2[N+](=O)[O-])c1 was read as Cycloheximide cs 39.5* and Shiga inhibitor 139.6*.
COc1ccc(N(CC(=O)N2CCc3ccccc3C2)S(=O)(=O)c2ccc(C)cc2)cc1Cl was read as Lassa entry inh inconclusive and Marburg entry inh -11.8%[46.1 µM].
CC(C)CNC(=O)C1CCN(Cc2ccc(OCc3ccccc3)cc2)CC1 was read as AMA1 RON2 block -14.9%, Cycloheximide cs 27.2*, Lassa entry inh 3.6%, Shiga inhibitor 79.4* and Marburg entry inh inconclusive.
CCN(Cc1ccccc1)C(=O)CCS(=O)(=O)c1ccc2c(c1)CCN2C(C)=O was read as AMA1 RON2 block -3.7%, Cycloheximide cs -1.4, Lassa entry inh 14.7%[46.1 µM], Shiga inhibitor -1.8 and Marburg entry inh 3.8%[46.1 µM].
